Screening results from PubChem.
PMP22 txn prim: Cell-based coincidence reporter assay to measure PMP22 gene transcription in S16 Pmp22-F2sN cells - Primary screen. S16 Pmp22-F2sN Schwann cells, FLuc/NLuc coincidence luminescence, 24 h. Potency, µM (series often up to 57.5 µM), inactives show top-dose activity change, negative = inhibition, actives largely listed as inhibitors. 43,000 compounds, 2% hits; active means clear falling dose curves in both reporters; inconclusive means both reporters move, but less clearly or upward; inactive means either reporter flat; the % is the NLuc reporter signal; further: potency means the concentration at half of the fitted maximal effect; on the % scale 0 is the no-effect control and ±100 the full control effect
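Rat S16 Pmp22-F2sN cells, 500-1,000/well in phenol red-free DMEM + 10% FBS, compound-treated 24 h (37C, 5% CO2). Luminescence: FLuc read, Stop&Glo added, NLuc read.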
p53null 32C kill: qHTS Screen for Compounds that Selectively Target Cancer Cells with p53 Mutations: Cytotoxicity of p53 Null Cells at the Permissive Temperature; Potency, µM (titrated, usually from 46.1 µM), without a hit: at the highest dose activity change, negative = cytotoxicity, actives largely listed as cytotoxic; 55,000 compounds, 0.62% hits; H1299-neo p53 null cells, ATP luminescence, 24 h, 32C;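 further: potency means the concentration at half of the fitted maximal effect; 0% = DMSO only and -100% = full killing by 100 µM tamoxifen; nearly all actives have a fitted effect of over 55% in size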
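AC50 values derive from Hill modelling of qHTS concentration-response data (up to 46 uM) in H1299-neo cells. Cells were treated 24 h at 32C following overnight attachment at 37C; viability was read as cellular ATP.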
S16 F2sN tox: Cell viability qHTS assay in S16 Pmp22-F2sN cells; S16 Pmp22-F2sN Schwann cells (luciferase reporters placed in the Pmp22 gene) viability, CellTiter-Glo, 24 h; Potency, µM (highest dose often 57.5 µM), for inactives: at the top dose activity change, negative = cytotoxicity, actives largely listed as cytotoxic; 43,000 compounds, 0.48% hits; AID 1508642, 2021; further: potency means the concentration at half of the fitted maximal effect; on the % scale 0 is the no-effect control and ±100 the full control effect; nearly all actives have a fitted effect of over 65% in size
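Rat S16 Schwann reporter line, 24 h treatment with library compounds delivered at 23 nL per well. Cell viability by CellTiter-Glo luminescence.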
mTORC1 inh: Acumen qHTS Assay for Inhibitors of the mTORC1 Signaling Pathway in MEF (Tsc2-/-, p53-/-) Cells: Sytravon. 44,000 compounds, 0.78% hits. AID 493208, 2011. Potency, µM (highest dose often 38.3 µM), for the others: at the top dose activity change, negative = inhibition, actives largely listed as inhibitors. Tsc2-/- p53-/- MEF, phospho-rpS6 immunofluorescence/PI, 24 h;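 further: potency means the concentration at half of the fitted maximal effect; plate controls were DMSO for no effect and rapamycin for full effect; nearly all actives have a fitted effect of over 50% in size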
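Tsc2-/-, p53-/- mouse embryonic fibroblasts (empty-vector line) exposed to compound 24 hrs at 37 C, fixed, immunostained for phospho-rpS6 and counterstained with propidium iodide. Acumen laser scanning gives % positive cells from Alexa 488/PI ratio, thresholded using 7.5 nM rapamycin; PI count gives viability.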
p53null 39C kill: qHTS Screen for Compounds that Selectively Target Cancer Cells with p53 Mutations: Cytotoxicity of p53 Null Cells at the Nonpermissive Temperature; Potency, µM (highest dose often 46.1 µM), for the others: at the top dose activity, negative = cell killing, usual class: cytotoxic; AID 904, 2007; 55,000 compounds, 0.97% hits; H1299 p53-null (neo) cells, 39C, ATPlite viability, 24 h;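 further: potency means the concentration at half of the fitted maximal effect; 0% = DMSO only and -100% = full killing by 100 µM tamoxifen; nearly all actives have a fitted effect of over 50% in size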
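Luminescent ATP signal reported cell survival after H1299 lines (neo, p53 null; or p53 A138V) received up to 46 uM compound and 24 hr incubation at 39C.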
SKOV3 invasion: Primary qHTS assay for Inhibitors of ovarian cancer metastasis using an organotypic tumor microenvironment (TME) model; SKOV3ip1-GFP adhesion/invasion on 3D omental model, fluorescence; Potency, µM (highest dose often 45.8 µM), without a hit: top-dose activity change, negative = inhibition, actives largely listed as inhibitors; 46,000 compounds, 0.1% hits;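 further: potency means the concentration at half of the fitted maximal effect; plate controls were DMSO wells for no effect and tomatine positive control wells for full effect; nearly all actives have a fitted effect of over 65% in size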
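qHTS, 4-pt dose (0.36-46 umol/L); SKOV3ip1-GFP, 1,200 cells/well, no FBS; primary omental fibroblast/mesothelial co-culture 48 h pre-grown; 2 h RT + 16 h 37 C; PBS wash, 4% PFA; GFP count 488/509 nm.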
NLuc sat counter: Biochemical NLuc saturation counterscreen for small molecule modulators of PMP22 gene expression - Nano-Glo assay. Secreted NLuc enzyme (filtered S16 cell medium), Nano-Glo luminescence. shares compounds with PMP22 txn prim. 690 compounds, 4% hits. Potency, µM (series often up to 57.5 µM), for the others: at the highest dose activity change, negative = inhibition, hits mostly inhibitors; further: potency means the concentration at half of the fitted maximal effect; on the % scale 0 is the no-effect control and ±100 the full control effect
NLuc Km counter: Biochemical coelenterazine-based NLuc counterscreen for small molecule modulators of PMP22 gene expression - Km assay; shares compounds with PMP22 txn prim; secreted NLuc enzyme, coelenterazine luminescence, Km conditions; Potency, µM (titrated, usually from 57.5 µM), for inactives: at the highest dose activity change, negative = inhibition, actives largely listed as inhibitors; 690 compounds, 5% hits; further: potency means the concentration at half of the fitted maximal effect; on the % scale 0 is the no-effect control and ±100 the full control effect
FLuc counter: Biochemical FLuc counterscreen for small molecule modulators of PMP22 gene expression | shares compounds with PMP22 txn prim | purified P. pyralis FLuc, luminescence, 10 min | Potency, µM (series often up to 57.5 µM), for the others: top-dose activity, negative = inhibition, usual class: inhibitors | 690 tested, under 10 active | AID 1508640, 2021; further: % of control where 0% means no effect
Target sequence (P08659 whole entry, looked up): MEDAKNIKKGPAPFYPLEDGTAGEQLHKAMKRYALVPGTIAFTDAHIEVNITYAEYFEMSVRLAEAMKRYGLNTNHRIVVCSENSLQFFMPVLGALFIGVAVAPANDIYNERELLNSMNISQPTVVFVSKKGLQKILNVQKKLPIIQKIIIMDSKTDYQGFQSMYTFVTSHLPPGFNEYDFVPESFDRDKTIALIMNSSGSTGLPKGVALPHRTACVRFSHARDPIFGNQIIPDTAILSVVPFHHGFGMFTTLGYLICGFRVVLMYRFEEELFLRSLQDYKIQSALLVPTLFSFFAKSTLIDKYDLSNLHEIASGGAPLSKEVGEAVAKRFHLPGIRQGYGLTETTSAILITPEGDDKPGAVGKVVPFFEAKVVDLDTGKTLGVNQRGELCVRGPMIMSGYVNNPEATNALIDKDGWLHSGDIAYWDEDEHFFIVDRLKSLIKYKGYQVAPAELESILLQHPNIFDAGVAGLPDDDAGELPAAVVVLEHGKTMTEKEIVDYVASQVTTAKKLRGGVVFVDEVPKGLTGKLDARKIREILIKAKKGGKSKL
S16 viab conf: Cell viability qHTS assay in S16 Pmp22-F2sN cells - Confirmatory screen. 690 compounds, 7% hits. S16 Schwann cells viability, CellTiter-Glo ATP luminescence, 24 h. AID 1508641, 2021. shares compounds with PMP22 txn prim. Potency, µM (doses to about 57.5 µM), without a hit: top-dose activity change, negative = viability loss, hits mostly cytotoxic; further: potency means the concentration at half of the fitted maximal effect; on the % scale 0 is the no-effect control and ±100 the full control effect
PMP22 txn cnf: Cell-based coincidence reporter assay to measure PMP22 gene transcription in S16 Pmp22-F2sN cells - Confirmatory screen; shares compounds with PMP22 txn prim; S16 Schwann cells Pmp22-F2sN, dual luciferase, 24 h; Potency, µM (top dose mostly 57.5 µM), without a hit: at the top dose activity change, negative = inhibition, most hits filed as inhibitors; 690 compounds, 22% hits; active means clear falling dose curves in both reporters; inconclusive means both reporters move, but less clearly or upward; inactive means either reporter flat; the % is the FLuc reporter signal; further: potency means the concentration at half of the fitted maximal effect
The depositor's hits bear a star; i = inactive; ? = inconclusive; . = not tested or not shown. Compounds with a hit are over-represented: about 3.1% of the library has one in this group of screens. Unless noted, the call rests on the fitted dose curve; in most records, active means well fitted curve in the direction sought with a large enough effect; inconclusive means small, poorly fitted or top-dose-only effect, or another doubt; inactive means no such curve, though single readings can be large; an effect the other way counts as inactive or inconclusive.

SMILES	PMP22 txn prim	p53null 32C kill	S16 F2sN tox	mTORC1 inh	p53null 39C kill	SKOV3 invasion	NLuc sat counter	NLuc Km counter	FLuc counter	S16 viab conf	PMP22 txn cnf
CCOc1cc(CNc2ccc(O)cc2)ccc1OCc1ccc(Cl)cc1	7.8µM*	2%	?	?	?	-16%	17µM*	19µM*	?	-5%	-40%
O=C(Cn1cc(C(=O)c2ccco2)c2ccccc21)Nc1ccccc1Cl	?	-4%	-1%	?	-5%	-7%	.	.	.	.	.
O=C(O)CCCCCC(=O)NN=C1CCCC1	.	.	.	.	.	-8%	.	.	.	.	.
COc1ccc(NC(=O)C2CCCN(c3nnc(C)c4c(C)n(-c5ccccc5)nc34)C2)cc1Cl (stereo unspecified)	20µM*	?	?	?	?	?	-9%	-1%	28%	43µM*	?
Cc1ncc(CO)c2c1Oc1nc(-c3ccccc3)nc(SCC(=O)N3CCCCC3)c1C2	12µM*	3%	1%	-2%	-22%	7%	-5%	1%	2%	?	?
Cc1cc(C)cc(NC(=O)c2ccc3oc(=O)c(S(=O)(=O)c4ccc(F)cc4)cc3c2)c1	11µM*	-6%	-15%	-9%	15%	-4%	3%	6%	2%	-3%	-20%
CNc1nc(-c2ccc3c(N)n[nH]c3c2)cc(N2C[C@@H](C(=O)NC3CCCCC3)CC[C@@H]2C)n1	.	.	.	.	.	-27%	.	.	.	.	.
CCC(C)n1ncn(-c2ccc(N3CCN(c4ccc(OC[C@H]5CO[C@](Cn6cncn6)(c6ccc(Cl)cc6Cl)O5)cc4)CC3)cc2)c1=O (stereo partly specified)	.	.	.	.	.	-1%	.	.	.	.	.
Cc1ccccc1CNC(=O)C1CCCN(c2nnc(-n3c(C)ccc3C)s2)C1 (stereo unspecified)	16µM*	7%	?	-10%	0%	13%	-10%	?	0%	7%	-37%
Cc1oc(-c2ccc(Cl)cc2)nc1CN1CCCC(C(=O)NCc2ccccc2)C1 (stereo unspecified)	18µM*	-3%	-29%	-1%	-12%	-13%	?	?	-6%	-24%	?
CCN1CCN(Cc2ccc(-c3cc4c(N[C@H](C)c5ccccc5)ncnc4[nH]3)cc2)CC1	.	.	.	.	.	3%	.	.	.	.	.
CCc1nn(CC(=O)N(CC)Cc2ccccc2)c(=O)c2cc3occc3n12	?	-7%	6%	0%	8%	i	-20%	?	3%	5%	-3%
COc1ccc(S(=O)(=O)Nc2cccnc2Nc2ccc(O)cc2)cc1	.	.	.	.	.	6%	.	.	.	.	.
NS(=O)(=O)c1ccc(NC2=CC(=O)c3ccccc3C2=O)cc1	.	.	.	.	.	-12%	.	.	.	.	.
O=C(C1CCN(c2ncnc3c2nc2n3CCCCC2)CC1)N1CCN(c2ccc(F)cc2)CC1	?	5%	?	0%	-23%	7%	.	.	.	.	.
COc1ccccc1-c1nc2c(c(SCC(=O)Nc3ccc(C)c(C)c3)n1)Cc1c(CO)cnc(C)c1O2	17µM*	4%	-25%	-6%	-15%	23%	?	?	-10%	-19%	?
COc1ccc(-c2cc(C(F)(F)F)nc(-n3nc(C(F)(F)F)cc3C)n2)cc1	?	1%	7%	?	6%	-16%	.	.	.	.	.
Cc1c(Cl)cccc1NC(=O)CSc1ncc2c(n1)-c1ccccc1N(C)S2(=O)=O	17µM*	-23%	5%	3%	-18%	-3%	?	?	2%	6%	-44%
O=C(CSc1c2c(nc3ccc(Cl)cc13)CCCC2)NCc1ccccc1Cl	11µM*	15%	22µM*	-2%	?	i	?	?	-1%	27%	?
Cn1c(=O)n(-c2ccc3c(c2)OCO3)c2nc(-c3ccc(Cl)cc3)nc(C(N)=O)c21	?	-2%	23%	-2%	0%	i	-4%	-1%	4%	-9%	-27%
Fc1cc(-c2cccc3ncc(-c4cnn(C5CCNCC5)c4)nc23)cc(F)c1CN1CCOCC1	.	.	.	.	.	-4%	.	.	.	.	.
